Screens as filed in PubChem BioAssay.
TDP1 cell noCPT: qHTS for Inhibitors of human tyrosyl-DNA phosphodiesterase 1 (TDP1): qHTS in cells in absence of CPT; DT40 Tdp1-/- hTDP1 cells, no CPT, ATP luminescence, 48 h; Potency, µM (titrated, usually from 46.2 µM), without a hit: at the highest dose activity change, negative = growth inhibition, hits mostly inhibitors; AID 686978, 2013; 420,000 compounds, 15% hits; further: nearly all actives have a fitted effect of over 55% in size
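A cellular qHTS used chicken DT40 cells lacking endogenous Tdp1 but carrying stably transfected human TDP1. Compounds were applied without camptothecin, and cell growth kinetics were judged by ATP-dependent luminescence after ≥48 hr.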
HT1080NT lethal: kills 2HG-producing HT-1080-NT fibrosarcoma cells; HT-1080-NT fibrosarcoma viability, CellTiter-Glo ATP luminescence, 48 h; Potency, µM (top dose mostly 46.1 µM), inactives show at the highest dose activity, negative = less viability, most hits filed as cytotoxic; 360,000 compounds, 1.6% hits; AID 686970;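 further: NT is the 2HG producing partner of a matched IDH1 knockdown line; 0% = DMSO-treated cells and -100% = media-only wells without cells; nearly all actives have a fitted effect of over 55% in size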
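Compounds were tested in concentration-response format on HT-1080-NT cells for 48 hours at 37 degrees C. Cell viability came from CellTiter-Glo luminescence; curves were classified by r2, response magnitude and activity.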
DT40 TDP1 CPT: DT40-hTDP1 cell growth loss with CPT; AID 686979; chicken DT40 Tdp1-/-;hTDP1 cells + 20 nM CPT, ATP luminescence, 48 h; Potency, µM (highest dose often 46.2 µM), for the others: at the highest dose activity change, negative = growth inhibition, hits mostly inhibitors; 420,000 compounds, 12% hits; further: nearly all actives have a fitted effect of over 55% in size
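Chicken DT40 Tdp1-/- cells complemented with human TDP1, 400 cells/well, exposed to compounds plus 20 nM camptothecin for at least 48 h at 37 C; viability read as ATP content by CellTiter-Glo luminescence.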
KB-V1 cytotox: KB-V1 MDR subline cytotoxicity; KB-V1 MDR cells viability, CellTiter-Glo, 72 h; Potency, µM (series often up to 46.1 µM), usual class: cytotoxic; 400,000 compounds, 3.4% hits; further: nearly all actives have a fitted effect of over 60% in size
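KB-V1 MDR subline cells in DMEM (phenol-red free, 10% FBS) exposed to compounds in qHTS concentration series for 72 h at 37 degrees C. Viability read by CellTiter-Glo luminescence; concentration-effect curves fitted after normalization and correction.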
HT1080 IDH1KD tx: HT-1080 IDH1 knockdown cell toxicity (counter line). HT-1080 IDH1 knockdown viability, ATP luminescence, 48 h. Potency, µM (series often up to 46.1 µM), without a hit: top-dose activity, negative = toxicity, usual class: cytotoxic. 360,000 compounds, 2% hits;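 further: 0% = DMSO wells and -100% = cell-free medium wells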
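Assay cells: HT-1080 with IDH1 knockdown, 750 per well, RPMI/5% FBS. Exposure: 48 h at 37 °C following 2 h pre-incubation. Read: CellTiter-Glo luminescence; fitted concentration-response, curve class assigned.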
KB-3-1 cytotox: KB-3-1 parental cell cytotoxicity; 400,000 compounds, 1.4% hits; Potency, µM (titrated, usually from 46.1 µM), hits mostly cytotoxic; KB-3-1 viability, CellTiter-Glo ATP luminescence, 72 h; further: nearly all actives have a fitted effect of over 60% in size
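Parental KB-3-1 viability, qHTS format: 72 h compound exposure, 37 °C; CellTiter-Glo; media-only wells and DMSO plates as controls; concentration-effect fits on corrected data.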
* hit, by the source's call; i = inactive; u = inconclusive; x = not tested or not shown. Rows were chosen to be rich in hits. Some 19% of all compounds tested hit in one or more screens of this group. The call rests on the fitted dose curve; in most records, active means well fitted curve in the direction sought with a large enough effect; inconclusive means small, poorly fitted or top-dose-only effect, or another doubt; inactive means no such curve, though single readings can be large; an effect the other way counts as inactive or inconclusive. Unless noted, on the % scale 0 is the no-effect control and ±100 the full control effect; potency means the concentration at half of the fitted maximal effect.

SMILES | TDP1 cell noCPT | HT1080NT lethal | DT40 TDP1 CPT | KB-V1 cytotox | HT1080 IDH1KD tx | KB-3-1 cytotox
Cc1cccc(N2CCN(C(=O)c3cccn3-c3nnc(N4CCCCC4)s3)CC2)c1C | 23.1µM* | x | 23.1µM* | i | x | i
CCOC(=O)C1CCN(C(=O)c2cccc(S(=O)(=O)NCc3ccccc3)c2)CC1 | u | 4.7% | -24.6% | i | 6.0% | i
COc1ccc(-c2nc(NC(=O)c3n[nH]c(=O)c4ccccc34)sc2C)cc1 | 9.2µM* | -3.2% | 20.6µM* | 8.2µM* | -9.8% | u
COc1ccc(C)cc1NC(=O)NC1CCCc2ccccc21 (stereo unspecified) | 18.3% | -2.8% | -5.1% | u | -1.5% | i
C/C(=N\NC(=O)c1cc(C)nc2ccccc12)c1ccco1 | 1.1% | 4.8% | 12.0% | i | 15.6% | i
COc1cc(OC)c2cc(C(=O)N/N=C/c3ccccc3O)[nH]c2c1 | 4.61µM* | -14.9% | 4.61µM* | i | -20.3% | u
Cc1ccc(N(C(=O)CS(=O)CC(=O)Nc2ccc(F)cc2)C(C)C(=O)NC(C)(C)C)cc1 (stereo unspecified) | -21.8% | 7.8% | -8.2% | i | 11.3% | i
Cc1cc([N+](=O)[O-])c(C)cc1-c1ccc(/C=N/NC(=O)c2cccnc2)o1 | 16.4µM* | 7.2% | 16.4µM* | i | 2.2% | i
CCOC(=O)[C@@H]1[C@H]2COc3ccc(Br)cc3[C@@H]2N2C(=O)N(c3ccc(Br)cc3)C(=O)[C@]12C | u | -12.7% | -14.0% | i | -14.0% | i
CCc1nc2ccc(C(=O)Nc3ccc(NC(C)=O)cc3)cn2c1N(C)CCC(C)C | 20.6µM* | u | u | u | u | i
COC(=O)c1ccc2nc(NC(=O)CCS(=O)(=O)c3ccccc3)sc2c1 | 9.2µM* | -7.2% | 8.2µM* | i | -2.1% | i
CCOCC(=O)Nc1ccc2c(c1)N(S(=O)(=O)c1cccs1)CCC2 | u | -5.9% | u | i | -9.9% | i
CCOc1ccccc1CNC(=O)c1cc(-c2ccc(Cl)s2)nc2ccccc12 | 13µM* | x | -76.6% | i | x | i
CC(=O)Oc1cc2c(c3ccccc13)CCC2=O | u | 16.0% | 30.2% | i | 10.7% | i
Cc1ccc2nc(-c3cccc(NC(=O)c4ccc5c(c4)OCCO5)c3)oc2c1 | u | 3.8% | -15.7% | i | 5.4% | u
CCOC(=O)C1=C(CN2CCN(c3cccc(Cl)c3)CC2)NC(=O)NC1c1ccc(Cl)cc1 (stereo unspecified) | 20.6µM* | x | u | i | x | i
O=S(=O)(c1cccc(-c2nnc(SCc3ccc(Cl)cc3)o2)c1)N1CCCCC1 | 23.1µM* | 0.2% | 8.2µM* | i | -2.9% | i
O=C(N/N=C/c1cc(Cl)cc([N+](=O)[O-])c1O)c1cc(-c2ccccn2)nc2ccccc12 | 14.6µM* | u | 6.51µM* | i | u | u
CCOC(=O)c1sc(NC(=O)Nc2ccccc2)cc1C | 25.9µM* | u | 23.1µM* | u | u | u
Cc1cc2ccccc2n1CCNC(=O)c1ccccc1 | u | 1.9% | u | i | -1.2% | i
Cc1nn(CC(=O)Nc2ccc3c(c2)nc(CCN2CCCCC2)n3C)c(=O)c2ccccc12 | u | u | 11.2µM* | i | 2.82µM* | i
COCC(=O)N(CCN(C)C)Cc1cc2cc3c(cc2nc1Cl)OCO3 | 14.5% | -3.0% | -0.5% | i | 0.6% | i
Cc1onc(-c2c(F)cccc2Cl)c1C(=O)N(C)CCc1ccccn1 | -0.6% | 7.8% | 6.0% | i | 0.1% | i
COc1cc(OC)c(C(=O)Nc2ccc3ccccc3c2)cc1OC | u | -15.8% | u | i | -9.9% | i
